Consider 69 molecules from the antibiotic and cytotoxicity screens of Wong et al. (2023).

Each structure is given as a SMILES string. Screen size: about 39,000 compounds; about 3,300 (8.5%) were called active. Only a selection was taken, and actives are over-represented in it overall.

This test relates to HepG2. Put plainly: cytotoxicity call (relative viability < 0.9). Conditions: 10 µM.
Consider `Cc1noc(C)c1S(=O)(=O)N(C)C[C@@H]1Oc2ccc(NC(=O)NC(C)C)cc2CC(=O)N([C@@H](C)CO)C[C@H]1C`, for which the cytotoxicity call was “inactive”.

In the case of `Cn1ccnc1C(=O)N[C@@H]1CN(C(N)=O)[C@H]2CCCO[C@@H]12`, the cytotoxicity call is “inactive”.

As to `COc1cc(N2CCC(N3CCN(C)CC3)CC2)ccc1Nc1ncc(Cl)c(Nc2ccccc2S(=O)(=O)C(C)C)n1`, the cytotoxicity call is “active”.

As for `CN(C)CCCNC(=O)C[C@@H]1CC[C@H]2[C@H](COc3ccc(NC(=O)c4cccc(F)c4)cc3C(=O)N2C)O1`, the cytotoxicity call was “inactive”.

In the case of `C[C@@H]1CCCCO[C@@H](CN(C)C(=O)Nc2ccc(C(F)(F)F)cc2)[C@H](C)CN([C@@H](C)CO)C(=O)c2cc(NC(=O)Nc3ccc4c(c3)OCO4)ccc2O1`, the cytotoxicity call was “inactive”.

On to `CC(=O)O[C@H]1CC(C)(C)C[C@H]2[C@]13CO[C@@]21CC[C@H]2[C@@]4(C)CC[C@H](O[C@@H]5OC[C@H](O[C@@H]6O[C@H](CO)[C@@H](O)[C@H](O)[C@H]6O[C@@H]6OC[C@@H](O[C@@H]7O[C@H](CO)[C@@H](O)[C@H](O)[C@H]7O)[C@H](O)[C@H]6O)[C@H](O)[C@H]5O[C@@H]5O[C@H](CO)[C@@H](O)[C@H](O)[C@H]5O)[C@@](C)(CO)[C@@H]4CC[C@@]2(C)[C@]1(C)C[C@H]3O`, for which the cytotoxicity call was “active”.

`C[C@H](CO)N1C[C@H](C)[C@@H](CN(C)Cc2ccc(Oc3ccccc3)cc2)Oc2c(NS(=O)(=O)c3ccc(F)cc3)cccc2C1=O`: the cytotoxicity call is “inactive”.

With `C[C@@H]1CN([C@H](C)CO)C(=O)c2c(c3ccccc3n2C)-c2ccccc2CO[C@H]1CN(C)C(=O)Nc1ccccc1C(F)(F)F`, the cytotoxicity call was “inactive”.

Take `CCOC(=O)C1CCN(C)CC1`: the cytotoxicity call is “inactive”.

On to `CCC(=O)O[C@H]1[C@H](O[C@@H]2[C@@H](C)[C@H](O[C@H]3C[C@@](C)(OC)[C@@H](O)[C@H](C)O3)[C@@H](C)C(=O)O[C@H](CC)[C@@](C)(O)[C@H](O)[C@@H](C)C(=O)[C@H](C)C[C@@]2(C)O)O[C@H](C)C[C@@H]1N(C)C`, for which the cytotoxicity call is “inactive”.

For `O=C(C[C@H]1C[C@@H]2c3cc(NS(=O)(=O)c4ccc(F)cc4)ccc3O[C@@H]2[C@H](CO)O1)NCc1ccc(Oc2ccccc2)cc1`, the cytotoxicity call was “inactive”.

For `COc1ccccc1C(=O)Nc1ccc2c(c1)C(=O)N(C)[C@@H]1CC[C@@H](CC(=O)NCc3ccc(Cl)c(Cl)c3)O[C@@H]1CO2`, the cytotoxicity call is “active”.

`CC(=O)N1CCc2n[nH]c(C(=O)N3CCOCC3)c2C1`: the cytotoxicity call is “inactive”.

Turning to `C[C@@H]1CCCCO[C@@H](CN(C)C(=O)NC2CCCCC2)[C@H](C)CN([C@H](C)CO)C(=O)c2cc(NC(=O)C3CCCCC3)ccc2O1`, the cytotoxicity call is “inactive”.

Consider `CCC(=O)N(C)C[C@@H]1Oc2ncc(C#C[C@@H](C)O)cc2C(=O)N([C@H](C)CO)C[C@@H]1C`, for which the cytotoxicity call is “inactive”.

Regarding `Cc1noc(C)c1S(=O)(=O)Nc1ccc2c(c1)CC(=O)N([C@H](C)CO)C[C@H](C)[C@H](CN(C)Cc1ccncc1)O2`, the cytotoxicity call was “inactive”.

For the molecule `C[C@@H]1CCCCO[C@@H](CN(C)C(=O)Nc2ccccc2)[C@H](C)CN([C@H](C)CO)C(=O)c2cc(NS(=O)(=O)c3ccc(F)cc3)ccc2O1`, the cytotoxicity call was “active”.

Turning to `C[C@@H]1CN([C@H](C)CO)C(=O)CCCn2nncc2CO[C@@H]1CN(C)S(=O)(=O)c1ccc(-c2ccccc2)cc1`, the cytotoxicity call is “inactive”.

Consider `COCC(=O)Nc1ccc2c(c1)[C@@H]1C[C@@H](CC(=O)N3CCOCC3)O[C@@H](CO)[C@@H]1O2`, for which the cytotoxicity call is “inactive”.

In the case of `CCCN(C)C[C@H]1OCCCC[C@@H](C)Oc2ccc(NC(=O)Nc3c(C)noc3C)cc2C(=O)N([C@H](C)CO)C[C@@H]1C`, the cytotoxicity call is “inactive”.

Consider `O=C(C[C@@H]1C=C[C@@H](NC(=O)CN2CCOCC2)[C@H](CO)O1)NCCc1ccccc1`, for which the cytotoxicity call is “inactive”.

Regarding `C[C@@H]1CN([C@H](C)CO)C(=O)c2cccc(NC(=O)Nc3ccc(C(F)(F)F)cc3)c2O[C@@H]1CN(C)S(C)(=O)=O`, the cytotoxicity call was “inactive”.

In the case of `CCOC(=O)Cc1c(C)[nH]c(=O)[nH]c1=O`, the cytotoxicity call was “inactive”.

Regarding `C[C@@H]1CN([C@H](C)CO)C(=O)c2cc(NC(=O)CCCN(C)C)ccc2O[C@H]1CN(C)S(=O)(=O)c1ccc(Cl)cc1`, the cytotoxicity call was “inactive”.

`C[C@H]1CCCCO[C@H](CN(C)Cc2ccccc2)[C@@H](C)CN([C@@H](C)CO)C(=O)c2cc(NS(=O)(=O)c3ccc(Cl)cc3)ccc2O1`: the cytotoxicity call is “inactive”.

Consider `C[C@@H]1CN([C@@H](C)CO)C(=O)Cc2cc(NC(=O)Nc3cccc4ccccc34)ccc2O[C@@H]1CN(C)Cc1ccc(C(F)(F)F)cc1`, for which the cytotoxicity call is “active”.

Consider `C[C@@H]1CN([C@@H](C)CO)C(=O)c2cc(NS(C)(=O)=O)ccc2O[C@@H](C)CCCCO[C@@H]1CN(C)C(=O)CCCN(C)C`, for which the cytotoxicity call is “inactive”.

Regarding `C[C@@H]1CN([C@@H](C)CO)C(=O)c2cc(NS(=O)(=O)c3cn(C)cn3)ccc2O[C@@H](C)CCCCO[C@@H]1CN(C)C`, the cytotoxicity call is “inactive”.

Consider `C[C@@H]1CCCCO[C@@H](CN(C)Cc2ccc3c(c2)OCO3)[C@H](C)CN([C@H](C)CO)C(=O)c2cc(NS(=O)(=O)c3ccc(Cl)cc3)ccc2O1`, for which the cytotoxicity call is “active”.

For the molecule `COCc1cc(C)nc(N)c1C#N`, the cytotoxicity call was “inactive”.

As to `Cc1ccc(S(=O)(=O)N2CCNCC2)cc1`, the cytotoxicity call was “inactive”.

As for `COc1ccc(OC)c(S(=O)(=O)N2[C@@H]3CC[C@@H](C3)[C@H]2c2nc3cccc(OCc4ccc(F)cc4)c3[nH]2)c1`, the cytotoxicity call is “inactive”.

With `COc1cc2nc(N3CCCN(Cc4ccccc4)CC3)nc(Nc3ccc(F)c(Cl)c3)c2cc1OC`, the cytotoxicity call is “active”.

Consider `Nc1nc(F)nc2c1ncn2[C@@H]1O[C@H](COP(=O)(O)O)[C@@H](O)[C@@H]1O`, for which the cytotoxicity call was “inactive”.

In the case of `C[C@H](CO)N1C[C@H](C)[C@H](CN(C)C(=O)Nc2ccc(F)cc2)Oc2c(NC(=O)Nc3ccc(C(F)(F)F)cc3)cccc2C1=O`, the cytotoxicity call was “active”.

With `CCCNC(=O)Nc1ccc2c(c1)OC[C@@H](C)N(C(=O)C1CCOCC1)C[C@H](C)[C@@H](OC)CN(C)C2=O`, the cytotoxicity call was “inactive”.

Take `C[C@H]1CCCCO[C@H](CN(C)Cc2ccc(Cl)c(Cl)c2)[C@@H](C)CN([C@@H](C)CO)C(=O)c2cc(NS(=O)(=O)c3ccc(F)cc3)ccc2O1`: the cytotoxicity call was “inactive”.

Consider `C[C@@H]1CCCCO[C@@H](CN(C)C(=O)Nc2cccc3ccccc23)[C@H](C)CN([C@@H](C)CO)C(=O)c2cc(NC(=O)Cc3ccccc3)ccc2O1`, for which the cytotoxicity call was “inactive”.

For `C[C@H]1CN([C@@H](C)CO)C(=O)c2cc(N(C)C)ccc2O[C@H]1CN(C)S(=O)(=O)c1ccc(Cl)cc1`, the cytotoxicity call is “inactive”.

Take `Cc1ccc(NC(=O)c2ccc(CN3CCN(C)CC3)cc2)cc1Nc1nccc(-c2cccnc2)n1`: the cytotoxicity call is “inactive”.

Regarding `C#CCN([C@H](/C=C/C1CC1)[C@@H](O)Cc1ccccc1)[C@@H](Cc1ccc(-n2cc(COc3ccccc3/C=C(C)/C=C/C(=O)NO)nn2)cc1)C(=O)OC`, the cytotoxicity call was “inactive”.

`C[C@@H]1CN([C@H](C)CO)C(=O)Cc2cc(NC(=O)Nc3cccc4ccccc34)ccc2O[C@H]1CN(C)C(=O)Nc1cccc2ccccc12`: the cytotoxicity call is “inactive”.

Consider `C[C@@H]1CN([C@H](C)CO)C(=O)Cc2cc(NC(=O)C3CC3)ccc2O[C@H]1CN(C)Cc1ccc(C(=O)O)cc1`, for which the cytotoxicity call was “inactive”.

Consider `COc1ccc(S(=O)(=O)Nc2ccc3c(c2)CC(=O)N([C@H](C)CO)C[C@@H](C)[C@H](CN(C)S(=O)(=O)c2cn(C)cn2)O3)cc1`, for which the cytotoxicity call is “inactive”.

For `O=C(O)c1cc(O)c2cccc(O)c2n1`, the cytotoxicity call is “inactive”.

`C[C@@H]1CCCCO[C@H](CN(C)Cc2ccc(C(=O)O)cc2)[C@H](C)CN([C@@H](C)CO)C(=O)c2cc(NC(=O)NC3CCCCC3)ccc2O1`: the cytotoxicity call was “inactive”.

Turning to `C[C@H]1CNC(=O)[C@@H](CC(=O)N(CCOC(=O)NCCCCCC(=O)NO)Cc2ccccc2)C/C=C/CC[C@H](NC(=O)OC(C)(C)C)C(=O)O1`, the cytotoxicity call was “inactive”.

With `COc1ccc(NC(=O)N(C)C[C@H]2Oc3ccc(NS(C)(=O)=O)cc3CC(=O)N([C@H](C)CO)C[C@H]2C)cc1`, the cytotoxicity call was “inactive”.

As for `C[C@H](CO)N1C[C@H](C)[C@H](CN(C)S(=O)(=O)c2ccc(Cl)cc2)OCc2ccccc2-c2c(n(C)c3ccccc23)C1=O`, the cytotoxicity call was “active”.

Regarding `Cn1c(=O)c(F)c(Nc2ccc(I)cc2F)c2c(=O)n(C[C@@H](O)CO)cnc21`, the cytotoxicity call is “active”.

With `Cc1noc(C)c1NC(=O)Nc1ccc2c(c1)CC(=O)N([C@H](C)CO)C[C@@H](C)[C@@H](CN(C)CC1CC1)O2`, the cytotoxicity call was “inactive”.

For the molecule `COc1cc2c3cc1Oc1cc(ccc1O)O[C@H]1c4c(cc(OC)c(O)c4Oc4ccc(cc4)C[C@@H]3N(C)CC2)CCN1C`, the cytotoxicity call is “inactive”.

As to `N[C@@H](CC(=O)Nc1ccc(Cl)cc1)C(=O)O`, the cytotoxicity call was “inactive”.

For the molecule `C=C1CCC2C(C)(CO)C(O)CCC2(C)C1CC=C1C(=O)OCC1O` (centres undefined), the cytotoxicity call is “active”.

For `C[C@H]1CN([C@@H](C)CO)C(=O)Cc2cc(NC(=O)NC3CCCCC3)ccc2O[C@@H]1CN(C)C(=O)Nc1cccc2ccccc12`, the cytotoxicity call is “inactive”.

Turning to `Cc1noc(C)c1S(=O)(=O)N(C)C[C@H]1Oc2ccc(NC(=O)C3CCCCC3)cc2CC(=O)N([C@H](C)CO)C[C@H]1C`, the cytotoxicity call was “inactive”.

As for `C[C@H]1CN([C@@H](C)CO)C(=O)CCCn2nncc2CO[C@H]1CN(C)Cc1ccc2c(c1)OCCN2C`, the cytotoxicity call is “inactive”.

Consider `C[C@H]1CN([C@@H](C)CO)C(=O)c2cccc(NC(=O)CCCCCC(=O)Nc3ccccc3N)c2O[C@@H]1CN(C)C(=O)Nc1ccc(F)cc1`, for which the cytotoxicity call is “inactive”.

On to `CC1CC2C3CCC4=CC(=O)C=CC4(C)C3(Cl)C(O)CC2(C)C1(OC(=O)c1ccco1)C(=O)CCl` (centres undefined), for which the cytotoxicity call is “active”.

`CCS(=O)(=O)Nc1ccc2c(c1)C(=O)N(C)C[C@H](OC)[C@@H](C)CN(C(=O)c1ccc3c(c1)OCO3)[C@@H](C)CO2`: the cytotoxicity call is “inactive”.

For `O=C(C[C@H]1C[C@H]2c3cc(NC(=O)NC4CCCC4)ccc3O[C@H]2[C@@H](CO)O1)NCc1ccc(-c2ccccc2)cc1`, the cytotoxicity call was “inactive”.

For the molecule `C[C@H]1CCCCO[C@H](CN(C)C(=O)Nc2ccc(F)cc2)[C@@H](C)CN([C@@H](C)CO)C(=O)c2cc(NS(=O)(=O)c3ccc(Cl)cc3)ccc2O1`, the cytotoxicity call is “active”.

Turning to `COc1ccc(S(=O)(=O)Nc2ccc3c(c2)C(=O)N([C@H](C)CO)C[C@@H](C)[C@H](CN(C)C(=O)Nc2ccc(C(F)(F)F)cc2)OCCCC[C@@H](C)O3)cc1`, the cytotoxicity call is “inactive”.

Turning to `O=C(O)C(O)C(O)C(OC1OC(CO)C(O)C(O)C1O)C(O)CO` (centres undefined), the cytotoxicity call was “inactive”.

For `Cc1noc(C)c1NC(=O)N[C@@H]1CC[C@H](CC(=O)NCCCN(C)C)O[C@H]1CO`, the cytotoxicity call was “inactive”.

With `C[C@H]1CN([C@@H](C)CO)C(=O)Cc2cc(NS(=O)(=O)c3cccs3)ccc2O[C@@H]1CN(C)Cc1ccc(Cl)c(Cl)c1`, the cytotoxicity call is “inactive”.

Consider `C[C@H]1CN([C@@H](C)CO)C(=O)c2c(c3ccccc3n2C)-c2ccccc2CO[C@@H]1CN(C)Cc1cccc(O)c1`, for which the cytotoxicity call was “inactive”.

Regarding `COc1ccc2c3c([nH]c2c1)[C@@H](CO)N(C[C@]13CCN(CC1)S(=O)(=O)C)C(=O)Nc1ccc(cc1)F`, the cytotoxicity call is “inactive”.

On to `COc1ccc([C@@H]([C@H](Cc2ccccc2)OC(C)=O)N2C[C@@H](NC(=O)C(Cl)(Cl)Cl)[C@@H]3[C@H]([C@@H]2Cc2ccccc2)N(C)O[C@H]3c2ccccc2)cc1`, for which the cytotoxicity call was “inactive”.
